Screening results from PubChem.
PostGolgi ctrl – growth inhibition of yeast control strain, primary screen, counter-screen for post-Golgi transport modulator project; efflux-deficient yeast background strain, growth absorbance A615, 16 h; inhibition, % at 10 µM; hit rate 5% among 98,000; AID 738, 2007
EphB4 ephrin blk – EphB4-ephrin-B2 interaction antagonists, primary screen, biochemical, TNYL-RAW peptide probe, fluorescence polarization. AID 720, 2007. inhibition, % at 7 µM. hit rate 0.15% among 97,000. EphB4 LBD / TNYL-RAW-Alexa532 peptide. Ephrin type-B receptor 4 (Homo sapiens), P54760;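 active = inhibition above the screen-wide mean inhibition plus 3 SD, cut at about 15% in these data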
Target sequence (P54760 whole entry, looked up, the tested form may be a part): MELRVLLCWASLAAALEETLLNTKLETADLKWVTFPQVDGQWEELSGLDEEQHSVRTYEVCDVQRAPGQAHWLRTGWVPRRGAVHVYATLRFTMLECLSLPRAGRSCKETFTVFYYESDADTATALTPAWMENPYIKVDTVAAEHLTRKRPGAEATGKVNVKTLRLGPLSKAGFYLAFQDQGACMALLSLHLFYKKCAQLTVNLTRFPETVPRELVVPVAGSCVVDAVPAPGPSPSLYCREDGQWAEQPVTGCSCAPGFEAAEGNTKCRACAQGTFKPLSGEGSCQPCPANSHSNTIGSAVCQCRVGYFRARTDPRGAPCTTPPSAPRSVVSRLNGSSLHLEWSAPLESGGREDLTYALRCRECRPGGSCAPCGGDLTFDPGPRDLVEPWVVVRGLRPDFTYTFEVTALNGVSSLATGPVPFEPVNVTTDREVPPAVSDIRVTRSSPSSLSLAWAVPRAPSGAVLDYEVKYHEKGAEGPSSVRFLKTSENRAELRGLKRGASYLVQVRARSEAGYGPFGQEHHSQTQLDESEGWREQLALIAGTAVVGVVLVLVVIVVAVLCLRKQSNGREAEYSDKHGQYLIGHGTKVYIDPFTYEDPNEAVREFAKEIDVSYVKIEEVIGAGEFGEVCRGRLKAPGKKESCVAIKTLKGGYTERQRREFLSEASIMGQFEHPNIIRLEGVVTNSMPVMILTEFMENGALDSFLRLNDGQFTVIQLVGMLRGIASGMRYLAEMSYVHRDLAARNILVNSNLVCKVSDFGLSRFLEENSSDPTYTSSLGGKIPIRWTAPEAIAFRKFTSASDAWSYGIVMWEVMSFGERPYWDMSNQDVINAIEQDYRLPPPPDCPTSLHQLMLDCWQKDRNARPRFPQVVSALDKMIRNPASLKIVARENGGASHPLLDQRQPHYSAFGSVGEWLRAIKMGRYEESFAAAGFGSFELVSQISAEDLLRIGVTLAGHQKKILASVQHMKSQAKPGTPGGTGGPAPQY
PostGolgi yeast – phenotypic screen on post-Golgi transport, primary screen; post-Golgi transport phenotypic cell assay; hit rate 0.9% among 98,000; inhibition, % at 10 µM;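 also: yeast cells grown in 1536-well plates; yeast grown about 18 h at 30C before absorbance read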
Calb biofilm kill – clotrimazole potentiators killing Candida biofilms, primary screen, with clotrimazole, Alamar Blue; C. albicans biofilm + clotrimazole; inhibition, % at 6 µM; hit rate 0.14% among 85,000;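 active = inhibition above 20%; inactive = inhibition below 20%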;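 also: preformed 24 hr biofilms exposed to compound for 48 hr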
A number is an active result; n = inactive; x = no result given; ! = a repeat was not active. A selection: hits, their analogues and other compounds. The true share with any hit is near 5.2%. Rule as the data show it, unless noted: active = inhibition above about 30%; inactive = the rest.

SMILES | PostGolgi ctrl | EphB4 ephrin blk | PostGolgi yeast | Calb biofilm kill
COc1ccccc1NC(=O)CN1CCN(CC(=O)Nc2ccc(OCc3ccccc3)cc2)CC1 | 51.2 | n | n | n
CCCCn1c(=O)c2ccccc2c2ccccc2c1=O | n | n | n | n
CCOC(=O)c1c(NC(=O)Cc2cccs2)sc2c1CCCC2 | 37 | n | n | n
CCS(=O)(=O)N1CCC(C(=O)N2CCc3ccccc3C2)CC1 | n | n | n | n
Cc1ccccc1-c1nn2c(-c3ccccc3)nnc2s1 | 41.3 | x | n | n
Cc1nc(N)sc1-c1csc(Nc2ccccn2)n1 | n | n | n | n
CCCSc1nnc(N2C(=O)CC(c3ccsc3)C3=C2CCCC3=O)s1 (stereo not drawn) | 48 | n | n | n
CCN1CCN(CC(=O)Nc2cccc(C)c2)C(=O)C1=O | x | n | x | n
CCOc1ccc(NC(=O)CN2CCN(CC(=O)Nc3ccc(Cl)c(C(F)(F)F)c3)CC2)cc1 | 35 | n | n | n
CCOC(=O)C1CCCN(C(=O)C2CCCN(S(=O)(=O)c3ccc4c(c3)oc(=O)n4C)C2)C1 (stereo not drawn) | n | n | n | n
O=S(=O)(Nc1cccc(-c2nc3cccnc3s2)c1)c1ccc2c(c1)OCCO2 | 80 | n | 30 | n
CC(C)(C)c1ccccc1OCC(=O)Nc1ncn[nH]1 | n | n | n | n
CCOC(=O)COn1c(=O)c(=O)n(O)c2ccccc21 | n | x | n | n
O=C(CSCc1cccc(Cl)c1)NCc1ccc2c(c1)OCO2 | n | n | n | n
CC1CCC(C(C)C)C(OCC(O)CN2CCN(Cc3ccccc3)CC2)C1 (stereo not drawn) | 30.1 | n | 103.5 | x
CC[n+]1c(P(=O)([O-])c2ccccc2)[nH]c2ccccc21 | n | n | n | n
COc1ccc(-n2c(C)c3c(OC)cccc(=O)c3c2C)cc1 | 34 | n | n | x
CCOC(=O)Oc1ccc2oc(=O)cc(C)c2c1 | n | x | n | n
CCc1ccc(N(C(=O)CNC(=O)c2cccs2)C(C(=O)NC(C)(C)C)c2cc(OC)c(OC)c(OC)c2)cc1 (stereo not drawn) | n | n | n | x
Cc1cc(=O)oc2cc(OCCSCCN3CCOCC3)ccc12 | 31.9 | n | n | n
O=C(O)CCSc1ccc2ccccc2n1 | 44.1! | n | n | n
CC1N=C2c3ccccc3N=C(SCc3cc(=O)n4ccccc4n3)N2C1=O (stereo not drawn) | x | x | x | n
Cn1c(=O)c2c(nc3sccn32)n(C)c1=O | x | n | x | n
Cc1csc(-c2cnn(-c3ccccc3)c2NC(=O)c2cccc(C(F)(F)F)c2)n1 | 34.4 | n | n | x
CN=C(Nc1ccc2c(c1)OCO2)SC1CC(=O)N(c2ccccc2)C1=O (stereo not drawn) | n | n | n | n
SMILES | PostGolgi ctrl | EphB4 ephrin blk | PostGolgi yeast | Calb biofilm kill
COc1ccccc1N(CC(=O)NCc1ccccc1)C(=O)CCC(=O)Nc1ccccn1 | x | n | x | n
N#Cc1c(Cl)nc(SCc2ccccc2)nc1-c1ccccc1 | n | n | n | x
CCc1nc(SCC(=O)N2c3ccccc3CC2C)c2c(C)c(C)sc2n1 (stereo not drawn) | 32.9 | n | n | x
O=c1c2ccccc2nc(SCc2nnc(-c3ccccc3Br)o2)n1-c1ccccc1 | 38.6 | n | n | n
O=c1c2ccccc2nc(SCc2nnc(-c3ccccc3)o2)n1-c1ccc(F)cc1F | 30.8 | n | n | n
Cc1cccc(NC(=O)Cn2cnc3ccc(S(=O)(=O)N4CCC(C)CC4)cc3c2=O)n1 | n | n | n | n
OC(c1ccccc1)(c1ccc(F)cc1)C(c1ccccc1)N1CCOCC1 (stereo not drawn) | 30.7 | n | n | n
Cc1ccc(C)c(NC(=O)c2sc(Cl)nc2-c2ccccc2)c1 | n | n | n | x
COc1ccc(Nc2nnc(SCc3cc(=O)n4ccsc4n3)s2)cc1 | n | n | n | n
COC(=O)c1ccc(NC(=O)CN2CCN(c3ccccc3C)CC2)cc1 | x | n | x | n
CCCN1C(=O)S/C(=C\c2ccc(N3CCOCC3)cc2C)C1=O | n | n | n | x
CCCCCCCC(=O)NC(Nc1ccc(S(N)(=O)=O)cc1)C(Cl)(Cl)Cl (stereo not drawn) | n | n | n | x
O=C(COn1nnc2ccc(Cl)cc21)NC12CC3CC(CC(C3)C1)C2 | 52 | n | n | n
CCOC(=O)c1sc2nc(CC(=O)OC)nc(N3CCN(c4ccccn4)CC3)c2c1C | 30.1 | n | n | n
COn1c(SCc2ccc(C)cc2C)nc2ccccc2c1=O | n | n | n | n
Cc1cc(Cl)ccc1Oc1nc(-c2ccc(F)cc2)ccc1C#N | n | n | n | x
COc1cc(-c2nn3c(Cc4ccccc4)nnc3s2)cc(OC)c1OC | 42.5 | n | n | n
COc1ccc(OCCCn2c(=O)oc3ccccc32)cc1 | x | n | x | n
O=C(CC1(O)C(=O)N(Cc2ccccc2Cl)c2ccccc21)c1ccco1 (stereo not drawn) | 34 | n | n | n
CCOC(=O)N1CCC(NC(=O)C2CCN(S(=O)(=O)N3CCCC3)CC2)CC1 | n | n | n | n
O=C(C1CCN(S(=O)(=O)c2ccc3c(c2)OCCO3)CC1)N1CCc2ccccc21 | 33.3 | x | n | n
Cn1c(=O)[nH]c(=O)c2c1nc(N1CCCC1)n2CCCSc1nc2ccccc2o1 | 46 | x | n | n
CC1CCCC(NC(=O)COC(=O)c2cc(S(=O)(=O)N3CCCCC3)ccc2N2CCOCC2)C1C (stereo not drawn) | n | n | n | x
COCCCn1c(SCc2nnc(-c3ccccc3)o2)nc2sc3c(c2c1=O)CCC3 | 100 | n | 63 | x
O=C(NC1CCN(Cc2ccccc2)CC1)C1COc2ccccc2O1 (stereo not drawn) | n | n | 70 | n
SMILES | PostGolgi ctrl | EphB4 ephrin blk | PostGolgi yeast | Calb biofilm kill
CCSc1nnc(NC(=O)C2CCCN(S(=O)(=O)c3cnc[nH]3)C2)s1 (stereo not drawn) | n | n | n | n
Cn1c(SCc2nnc(-c3ccccc3Br)o2)nc2sc3c(c2c1=O)CCC3 | 45 | x | n | n
Cc1cc(C)c2c(c1)SC1=NC(c3ccccc3)(C(F)(F)F)NC(=O)N12 (stereo not drawn) | 43.1 | n | n | n
O=C(OCC(=O)N1CCN(C(=O)c2ccco2)CC1)c1ccccc1OCc1ccc(Cl)cc1 | 42 | x | n | x
CC1(C)Cc2c(c(N3CCOCC3)nc3sc4c(NCc5ccco5)nnnc4c23)CS1 | n | n | n | 24
CCOc1ccc(CNC(=S)N/N=C\c2ccc([N+](=O)[O-])cc2)cc1 | 40.0 | n | n | x
CN=C(Nc1cc(Cl)ccc1Cl)SC1CC(=O)N(c2ccc(C(=O)OC)cc2)C1=O (stereo not drawn) | 38 | n | n | x
O=c1[nH]c(=O)n(C2CCCCCC2)c(O)c1C=NCc1ccc(F)cc1 | 50 | n | n | n
Cc1ncsc1CCOC(=O)C12CC3CC(CC(C3)C1)C2 | 46 | n | n | x
Cc1sc(-c2ccncc2)nc1OC(=O)c1ccc(Cl)cc1 | 36.3 | n | n | n
